Data as given in PubChem BioAssay (NCATS).
Inconclusive results are not listed. Values without a mark were called inactive. Active and inactive are the calls of the source. The call rests on the fitted dose curve; in most records, active means well fitted inhibition curve with a large enough effect; inconclusive means small, poorly fitted or top-dose-only effect; inactive means flat fitted curve, though single readings scatter.

System: ICS
Experiment: qHTS profiling for inhibitors of Plasmodium falciparum proliferation (AID 504749); further: nearly all actives have a fitted effect of over 60% in size;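 on activity, negative = inhibition: 0% = DMSO vehicle and full inhibition = artemisinin control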
Conditions: P. falciparum in erythrocytes, SYBR Green DNA, 72 h; series mostly up to 28.7 µM; activity, negative = inhibition: at the top concentration
Outline: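 P. falciparum-infected erythrocytes (0.3% parasitemia, 2.5% hematocrit) incubated with compound 72 h at 37 C, 5% CO2. Parasite DNA detected by SYBR Green after lysis, overnight at room temperature; normalised to 0.29 uM artemisinin and DMSO.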
Potency means the concentration at half of the fitted maximal effect.

**Q.** How did the Potency turn out when COCCOC(=O)C1=C(C)NC(C)=C(C(=O)OC(C)C)C1c1cccc([N+](=O)[O-])c1 (stereo unspecified) was run?
**A.** 7.08 µM (active)

**Q.** For Cc1nc2sccn2c(=O)c1CCN1CCC(=C(c2ccc(F)cc2)c2ccc(F)cc2)CC1, which Potency is on record?
**A.** 8.91 µM (active)

**Q.** Which Potency does the source give for CCC(=O)c1ccc2c(c1)N(CCCN(C)C)c1ccccc1S2 here?
**A.** 8.91 µM (active)

**Q.** With CNC1(C)C2CCC(C2)C1(C)C (stereo unspecified) as the compound, how does the “activity, negative = inhibition” value read?
**A.** -0.488%

**Q.** Which Potency does the source give for NC(N)=NC(=O)Cc1c(Cl)cccc1Cl here?
**A.** 7.94 µM (active)

**Q.** Which Potency does the source give for Cc1nc2ccccn2c(=O)c1CCN1CCC(C(=O)c2ccc(F)cc2)CC1 here?
**A.** 8.91 µM (active)

**Q.** For COc1ccc(CN(CCN(C)C)c2ccccn2)cc1, which “activity, negative = inhibition” value is on record?
**A.** -21.8%

**Q.** How did the Potency turn out when CCCC(C(=O)OCCN(CC)CC)(c1ccccc1)c1ccccc1 was run?
**A.** 5.62 µM (active)

**Q.** CC(=O)[C@]1(O)Cc2c(O)c3c(c(O)c2[C@@H](O[C@H]2C[C@H](N)[C@H](O)[C@H](C)O2)C1)C(=O)c1ccccc1C3=O was tested. Which Potency did it give?
**A.** 1.78 µM (active)

**Q.** Which Potency does the source give for Brc1c(NC2=NCCN2)ccc2nccnc12 here?
**A.** 3.98 µM (active)

**Q.** With C=CCc1ccccc1OCC(O)CNC(C)C (stereo unspecified) as the compound, how does the Potency read?
**A.** 11.2 µM (active)

**Q.** For Fc1ccc(C(c2ccc(F)cc2)N2CCN(C/C=C/c3ccccc3)CC2)cc1, which Potency is on record?
**A.** 8.91 µM (active)

**Q.** How did the Potency turn out when CC(C)(C)c1ccc(C(=O)CCCN2CCC(OC(c3ccccc3)c3ccccc3)CC2)cc1 was run?
**A.** 4.47 µM (active)

**Q.** NC(N)=N/N=C/c1c(Cl)cccc1Cl was tested. Which Potency did it give?
**A.** 8.91 µM (active)

**Q.** Which Potency does the source give for CN(C)CCCN1c2ccccc2Sc2ccc(C(F)(F)F)cc21 here?
**A.** 10 µM (active)

**Q.** With CCN(CC)CCNC(=O)c1cc(S(C)(=O)=O)ccc1OC as the compound, how does the “activity, negative = inhibition” value read?
**A.** 4.48% [at 12.8 µM]
